The list is not random: actives were taken first. Their share in the collection is about 2.4%.
PfGluPho inh = PfG6PD (Plasmodium falciparum) enzyme inhibition; PfGluPho enzyme, NADPH resazurin-diaphorase fluorescence; inhibition, % at 20 µM; 350,000 compounds, 0.78% hits;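 active = inhibition reaching at least a set limit at 20 µM in the primary screen, cut at about 59% in these data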;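 note: 0% = DMSO wells with substrate and 100% = DMSO wells lacking glucose-6-phosphate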
A3A deaminase = blocks human APOBEC3A ssDNA deamination; P31941; recombinant A3A, FAM/TAMRA ssDNA deamination fluorescence; inhibition, % at 20 µM; 330,000 compounds, 0.41% hits; AID 493011;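 active = at least 40% inhibition at 20 µM here, with at most 30% in a related deaminase screen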;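 note: plate controls were A3A with DMSO for no effect and wells lacking A3A enzyme for full effect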
Target sequence (P31941 whole entry, looked up): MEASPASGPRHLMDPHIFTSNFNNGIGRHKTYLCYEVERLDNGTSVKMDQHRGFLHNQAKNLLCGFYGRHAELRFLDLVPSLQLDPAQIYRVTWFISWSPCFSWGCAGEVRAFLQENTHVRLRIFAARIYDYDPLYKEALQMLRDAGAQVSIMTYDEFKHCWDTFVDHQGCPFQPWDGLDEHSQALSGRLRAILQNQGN
M18AAP inhibitor = blocks P. falciparum M18 aspartyl aminopeptidase. 290,000 compounds, 1.2% hits. AID 1822. recombinant PfM18AAP, H-Glu-NHMec fluorogenic cleavage. inhibition, % at 7.35 µM;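 active = inhibition above the campaign mean inhibition over all tested compounds plus 3 SD, cut at about 28% in these data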;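 note: 0% = plate median of test compound wells and 100% = 2 mM ZnCl2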
APOBEC3G inh = inhibitors of human APOBEC3G DNA deaminase; inhibition, % at 20 µM; Q9HC16; 330,000 compounds, 0.28% hits; recombinant A3G, ssDNA deamination FAM/TAMRA fluorescence;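 active = inhibition of at least 40% at 20 µM, with no more than 30% in the related APOBEC3A deaminase screen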;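 note: plate controls were DMSO wells with A3G for no effect and wells lacking A3G enzyme for full effect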
Target sequence (Q9HC16 whole entry, looked up): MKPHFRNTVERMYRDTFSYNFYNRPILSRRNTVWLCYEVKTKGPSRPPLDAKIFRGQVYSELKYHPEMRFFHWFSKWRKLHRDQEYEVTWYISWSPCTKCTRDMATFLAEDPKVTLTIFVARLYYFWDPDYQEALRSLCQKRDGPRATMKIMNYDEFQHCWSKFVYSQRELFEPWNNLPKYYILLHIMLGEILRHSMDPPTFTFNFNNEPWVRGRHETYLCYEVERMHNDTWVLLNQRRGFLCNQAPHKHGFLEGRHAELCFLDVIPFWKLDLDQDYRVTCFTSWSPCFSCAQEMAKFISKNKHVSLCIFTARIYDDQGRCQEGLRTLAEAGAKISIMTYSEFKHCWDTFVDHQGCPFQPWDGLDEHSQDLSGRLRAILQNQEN
CR mimetic SO = lowers age-related superoxide in aged yeast cells; S. cerevisiae aged cells, superoxide DHE fluorescence; active compounds read low; superoxide response (% of plate mean), % at 10 µM; 330,000 compounds, 0.18% hits;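 active = superoxide response under a set limit, about three screen SD below normal, cut at about 65% in these data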;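 note: yeast aged for seven days with compound at 30 °C before DHE staining; 100% = average MFI of all compound-treated wells on the plate with controls excluded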
* marks the source's active call; other numbers are inactive results; / = no result given.

SMILES	PfGluPho inh	A3A deaminase	M18AAP inhibitor	APOBEC3G inh	CR mimetic SO
Cc1cccc(C)c1OCC(=O)Nc1ncn[nH]1	-2.7	-0.5	29.2*	-2.5	119.2
CCOC(=O)C1=C(c2ccccc2)N2CCN=C2S1	/	/	32.4*	/	/
O=C(CNC(=S)NC(=O)c1ccco1)c1ccccc1	-6.2	-3.3	28.8*	0.8	93.5
O=C(NNc1cccc(Cl)n1)c1cccnc1Cl	-0.7	-2.4	31.5*	-8.5	101.2
S=C1Cc2ccccc2N1	67.1*	/	8.0	/	/
CNc1ccccc1C(=O)OC(C)C(=O)Nc1ccc(Cl)cn1 (stereo unspecified)	4.8	-1.6	5.8	-4.6	95.9
O=C(CCl)Nc1nc(-c2ccco2)c(-c2ccco2)s1	20.2	77.9	36.0*	66.7	110.0
O=C1CSC(=S)N1/N=C/c1cc(Br)ccc1O	/	/	35.2*	/	101.6
Cc1nnc(SCC(=O)NCCC2=CCCCC2)[nH]c1=O	-4.8	-1.5	/	-3.2	115.3
Cc1ccc(-c2c(C#N)c(N)nc3c2CCCC3)o1	-11.5	0.3	6.3	-5.5	89.2
CC(=O)NC1=C(N(C)C2CCS(=O)(=O)C2)C(=O)c2ccccc2C1=O (stereo unspecified)	97.3*	1.9	8.6	2.5	115.4
Cc1ccc(S(=O)(=O)NNC(=O)c2cccnc2)cc1	-7.0	-0.7	14.3	-4.7	102.4
CCc1ccc[n+](-c2[nH]c(=O)sc2/C=N/N=C(\[O-])c2ccncc2)c1	3.0	-2.3	9.7	1.6	88.7
CCOC(=O)c1c(NC(=O)CSc2n[nH]c(-c3ccco3)n2)sc(C)c1C	-11.1	0.1	30.8*	-5.6	92.4
Cc1cc[n+](-c2[nH]c(=O)sc2/C=N/NC([S-])=Nc2ccccc2)cc1C	16.4	-1.6	32.4*	-6.8	92.5
N#Cc1ccsc1NC(=O)CN1CCN(c2ccc(O)cc2)CC1	48.2	1.8	30.0*	8.8	109.7
Cc1nc2oc3c(NCC4CCCO4)ncnc3c2c2c1COC(C)(C)C2 (stereo unspecified)	13.2	1.5	4.2	-4.3	103.2
Oc1ccc(/C=N/Nc2cc(N3CCOCC3)nc(N3CCOCC3)n2)cc1O	7.3	-1.1	55.7*	-4.6	112.4
COC(=O)c1cc(N=CC2=C(O)CC(C)(C)CC2=O)cc(C(=O)OC)c1	-5.9	0.3	29.6*	-6.8	95.8
O=c1[nH]c2cc3c(cc2cc1CN(Cc1cccs1)Cc1nnnn1Cc1ccco1)OCCO3	31.8	28.4	30.7*	29.1	109.6
O=C(Nc1nccs1)C(Br)C(Br)c1ccccc1 (stereo unspecified)	51.2	4.4	30.6*	-1.8	108.1
Nc1nc(SCC(=O)Nc2ccc(Br)cc2Br)n[nH]1	-9.5	0.8	/	-0.6	107.0
Cc1ccc(C(=O)NCC(=O)OCc2nnc(-c3ccc([N+](=O)[O-])cc3)o2)s1	12.5	1.5	/	-3.7	86.1
O=C(Nn1cnnc1)c1ccncc1	3.4	-3.8	13.1	-2.4	113.7
COc1cc(/C=N/N=C(\N)c2nonc2N)ccc1O	-1.5	0.6	10.9	-4.8	102.3
SMILES	PfGluPho inh	A3A deaminase	M18AAP inhibitor	APOBEC3G inh	CR mimetic SO
O=C(c1csc2c1CCCC2)n1cccn1	11.1	-2.2	/	-4.7	60.4*
Cc1nc2n(n1)C(O)c1cc([N+](=O)[O-])ccc1S2 (stereo unspecified)	/	44.5*	18.4	-9.7	87.1
Cc1ccccc1C(=O)N/N=C/c1ccc([N+](=O)[O-])s1	35.1	-1.4	2.6	-2.2	128.5
C=CCOc1ccc(/C=C2/C(=O)ON=C2C)cc1OC	20.4	0.9	29.6*	2.7	92.5
O=C(NC1=NCCS1)C1Cc2ccccc2CN1C(=O)c1ccccc1 (stereo unspecified)	28.1	-1.2	3.8	-2.7	85.6
Cc1[nH]n(-c2ccccc2)c(=O)c1Sc1ccc(Cl)cc1	-16.6	0.1	13.0	-1.5	97.1
C=CCn1c(Cc2c[nH]c3ccccc23)n[nH]c1=S	33.1	-2.0	-1.9	28.3	88.8
CCN(CC)Cc1cc(O)c(CN(CC)CC)cc1O	75.9*	/	29.2*	/	/
CCn1c(=O)n(CC)c2cc(N3CCCC3)c(NC(=O)c3cccc(Cl)c3)cc21	54.9	-0.2	31.7*	0.7	101.3
O=C(Cc1noc2ccccc12)NNC(=S)Nc1ccccc1	-1.8	-8.4	30.4*	7.8	91.0
N#Cc1c(NC(=O)CSc2nnc(-c3ccco3)n2-c2ccccc2)sc2c1CCC2	-7.8	12.2	3.5	0.9	97.3
COc1ccc(N(C(=O)c2ccc(S(=O)(=O)N3CCCC3)cc2)C2C=CS(=O)(=O)C2)cc1 (stereo unspecified)	2.9	0.7	6.5	-6.3	82.2
O=c1[nH][nH]c(=S)n1C1CCCCC1	95.2*	-3.2	57.6*	11.8	90.0
CCN1CCN(C(=O)CN2C(=O)c3ccccc3S2(=O)=O)CC1	-1.1	-1.8	/	-11.0	96.0
O=c1[nH]nc(Cc2ccccc2)c2ccccc12	13.0	18.3	0.7	-3.4	97.4
Cc1ccc(NC(=O)c2ccc(Br)o2)cc1S(=O)(=O)N(C)C	8.1	0.2	5.3	-6.8	98.0
O=C(Nc1cccc(-c2nc3ccccc3[nH]2)c1)c1ccccn1	-1.2	13.6	31.0*	-3.1	97.8
Cc1cccc(C(=O)NC(=S)NNC(=O)COc2c(C)cccc2C)c1	-13.7	-2.6	29.5*	-7.2	137.2
CCCC(=O)NCCCc1nc2ccccc2n1CC	-12.2	-0.2	-7.8	1.9	112.6
O=C(NNC(=O)C1CC1)c1ccc(F)cc1F	-3.9	-4.7	/	-4.8	124.0
COc1ccc(S(=O)(=O)N2CCCOC2CNC(=O)C(=O)NCc2ccccn2)cc1 (stereo unspecified)	-3.5	0.5	5.7	0.0	99.2
COc1cc2c(cc1OC)CN(C(=O)CSc1nc3[nH]ncc3c(=O)n1-c1ccccc1)CC2	6.6	0.7	31.3*	4.7	89.5
O=C(Nc1ccc2c(c1)Cc1ccccc1-2)c1cc2ccccc2o1	-9.3	-2.3	-4.3	-3.9	92.4
O=C(NC(=S)NNC(=O)c1ccc(Cl)cc1Cl)c1cccnc1	0.7	-2.8	37.9*	26.9	114.2
Oc1c(Br)cc(Br)cc1/C=N/Nc1ccc(Cl)nn1	-11.4	/	39.6*	/	94.6
SMILES	PfGluPho inh	A3A deaminase	M18AAP inhibitor	APOBEC3G inh	CR mimetic SO
CCOC(=O)C1CCN(C(=O)Cn2ncc3c([nH]c4ccccc43)c2=O)CC1	-13.0	0.6	3.1	-1.3	86.5
Cc1sc2c(c1C)C(=O)NC(c1ccccc1F)N2 (stereo unspecified)	74.7*	3.3	11.0	3.9	80.1
O=[N+]([O-])c1ccc(/C=N/N=C/c2ccc([N+](=O)[O-])o2)o1	60.0*	/	18.0	/	/
O=C(Nc1ccc(N2CCOCC2)c(Cl)c1)c1ccc(-n2cnnc2)cc1	16.8	-2.8	-7.9	-1.1	108.0
Cc1ccc(N=Nc2c(N)[nH]n3c(=O)cc(C)nc23)cc1	-1.2	/	31.2*	/	94.3
COC(=O)CSC1=C(C#N)C(c2ccc(C)cc2)C2=C(CCCC2=O)N1 (stereo unspecified)	9.3	0.5	29.6*	-3.6	98.2
CCCC(C(=O)O)n1c(O)c(C=C2N=c3ccccc3=N2)sc1=S (stereo unspecified)	-5.6	4.3	29.9*	-4.0	106.5

Screens deposited in PubChem by several laboratories.
